Data from ChEMBL document CHEMBL1961873, “Compounds: GSK PKIS; Assays: Nanosyn kinase panel” (2012).

What was measured:
[1] = target: Ribosomal protein S6 kinase alpha-6 (Homo sapiens) (UniProt Q9UK32); details: at 1 µM;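 also: each value is a mean inhibition of RSK4 from a GSK PKIS panel screen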
[2] = target: T1, Serine/threonine-protein kinase Sgk1 (Homo sapiens) (UniProt O00141); details: at 0.1 µM
T1 sequence (whole entry): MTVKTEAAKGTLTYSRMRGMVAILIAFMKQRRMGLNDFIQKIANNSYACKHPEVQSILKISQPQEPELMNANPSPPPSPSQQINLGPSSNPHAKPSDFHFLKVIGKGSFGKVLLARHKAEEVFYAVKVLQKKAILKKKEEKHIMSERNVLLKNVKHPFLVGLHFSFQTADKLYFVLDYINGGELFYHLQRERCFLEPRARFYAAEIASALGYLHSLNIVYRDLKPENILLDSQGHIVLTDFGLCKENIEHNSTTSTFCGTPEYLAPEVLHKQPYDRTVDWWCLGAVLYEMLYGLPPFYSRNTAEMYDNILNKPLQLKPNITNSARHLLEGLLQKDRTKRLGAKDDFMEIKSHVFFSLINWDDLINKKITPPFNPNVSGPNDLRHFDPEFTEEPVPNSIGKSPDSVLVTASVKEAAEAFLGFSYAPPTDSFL

[3] = target: T1, Serine/threonine-protein kinase Sgk1 (Homo sapiens); details: at 1 µM
[4] = target: T2, Serine/threonine-protein kinase Sgk2 (Homo sapiens) (UniProt Q9HBY8); details: at 0.1 µM
T2 sequence (whole entry): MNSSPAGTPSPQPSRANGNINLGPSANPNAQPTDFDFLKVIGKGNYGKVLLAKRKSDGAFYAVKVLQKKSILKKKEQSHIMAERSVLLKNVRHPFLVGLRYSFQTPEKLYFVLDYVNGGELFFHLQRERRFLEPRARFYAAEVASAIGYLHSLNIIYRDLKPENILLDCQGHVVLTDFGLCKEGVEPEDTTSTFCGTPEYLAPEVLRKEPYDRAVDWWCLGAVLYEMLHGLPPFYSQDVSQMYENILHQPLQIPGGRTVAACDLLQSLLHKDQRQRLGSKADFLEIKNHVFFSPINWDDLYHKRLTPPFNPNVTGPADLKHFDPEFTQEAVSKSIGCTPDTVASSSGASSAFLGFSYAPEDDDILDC

[5] = target: T2, Serine/threonine-protein kinase Sgk2 (Homo sapiens); details: at 1 µM
[6] = target: T3, Serine/threonine-protein kinase Sgk3 (Homo sapiens) (UniProt Q96BR1); details: at 0.1 µM
T3 sequence (whole entry): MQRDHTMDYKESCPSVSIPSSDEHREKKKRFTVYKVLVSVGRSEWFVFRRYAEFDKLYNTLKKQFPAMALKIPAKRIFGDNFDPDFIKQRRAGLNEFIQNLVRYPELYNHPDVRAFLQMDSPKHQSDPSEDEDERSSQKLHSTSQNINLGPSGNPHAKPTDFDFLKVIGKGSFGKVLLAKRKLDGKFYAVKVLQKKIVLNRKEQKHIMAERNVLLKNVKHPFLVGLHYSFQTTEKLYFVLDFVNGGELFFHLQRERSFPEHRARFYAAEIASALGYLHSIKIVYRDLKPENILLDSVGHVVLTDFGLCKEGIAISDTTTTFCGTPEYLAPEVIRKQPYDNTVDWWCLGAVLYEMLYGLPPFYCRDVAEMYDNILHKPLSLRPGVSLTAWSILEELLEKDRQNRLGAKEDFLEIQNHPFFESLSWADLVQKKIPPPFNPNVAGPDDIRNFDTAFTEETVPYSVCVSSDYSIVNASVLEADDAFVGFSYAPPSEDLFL

[7] = target: T3, Serine/threonine-protein kinase Sgk3 (Homo sapiens); details: at 1 µM
[8] = target: 5'-AMP-activated protein kinase catalytic subunit alpha-1 (Homo sapiens) (UniProt Q13131); details: at 0.1 µM
Sequence of 5'-AMP-activated protein kinase catalytic subunit alpha-1 (Homo sapiens) (Q13131 whole entry, looked up): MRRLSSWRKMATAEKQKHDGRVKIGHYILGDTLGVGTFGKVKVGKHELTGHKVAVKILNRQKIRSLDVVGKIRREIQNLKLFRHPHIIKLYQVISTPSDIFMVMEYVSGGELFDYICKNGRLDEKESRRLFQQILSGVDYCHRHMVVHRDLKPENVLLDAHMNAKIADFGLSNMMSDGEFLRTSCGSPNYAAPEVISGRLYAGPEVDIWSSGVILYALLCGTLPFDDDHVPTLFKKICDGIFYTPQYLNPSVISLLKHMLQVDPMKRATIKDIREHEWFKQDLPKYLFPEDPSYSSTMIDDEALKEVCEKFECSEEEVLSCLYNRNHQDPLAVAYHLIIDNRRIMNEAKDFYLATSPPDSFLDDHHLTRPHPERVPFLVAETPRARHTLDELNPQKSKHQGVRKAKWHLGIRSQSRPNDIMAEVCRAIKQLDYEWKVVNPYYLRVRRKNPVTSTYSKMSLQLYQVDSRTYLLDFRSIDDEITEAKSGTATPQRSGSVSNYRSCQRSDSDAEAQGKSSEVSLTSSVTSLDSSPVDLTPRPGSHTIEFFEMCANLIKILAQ

[9] = target: 5'-AMP-activated protein kinase catalytic subunit alpha-1 (Homo sapiens) (UniProt Q13131); details: at 1 µM
[10] = target: 5'-AMP-activated protein kinase catalytic subunit alpha-2 (Homo sapiens) (UniProt P54646); details: at 0.1 µM
Sequence of 5'-AMP-activated protein kinase catalytic subunit alpha-2 (Homo sapiens) (P54646 whole entry, looked up): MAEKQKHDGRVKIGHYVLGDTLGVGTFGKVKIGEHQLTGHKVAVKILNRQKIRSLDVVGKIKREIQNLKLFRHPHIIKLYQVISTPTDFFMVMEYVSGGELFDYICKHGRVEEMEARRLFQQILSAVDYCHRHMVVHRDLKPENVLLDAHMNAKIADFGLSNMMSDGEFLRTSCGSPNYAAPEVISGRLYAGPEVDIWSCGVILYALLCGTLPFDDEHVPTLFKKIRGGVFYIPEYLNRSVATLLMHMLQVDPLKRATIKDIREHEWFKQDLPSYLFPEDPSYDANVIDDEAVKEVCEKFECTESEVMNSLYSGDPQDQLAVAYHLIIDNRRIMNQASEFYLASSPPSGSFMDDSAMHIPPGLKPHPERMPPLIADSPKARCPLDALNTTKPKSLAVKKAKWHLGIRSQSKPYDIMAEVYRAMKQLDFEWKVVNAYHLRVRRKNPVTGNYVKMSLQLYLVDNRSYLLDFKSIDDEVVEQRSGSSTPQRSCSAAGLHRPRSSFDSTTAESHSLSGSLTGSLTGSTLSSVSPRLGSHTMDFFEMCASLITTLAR

[11] = target: 5'-AMP-activated protein kinase catalytic subunit alpha-2 (Homo sapiens) (UniProt P54646); details: at 1 µM
[12] = target: T4, NUAK family SNF1-like kinase 1 (Homo sapiens) (UniProt O60285); details: at 0.1 µM
T4 sequence (whole entry): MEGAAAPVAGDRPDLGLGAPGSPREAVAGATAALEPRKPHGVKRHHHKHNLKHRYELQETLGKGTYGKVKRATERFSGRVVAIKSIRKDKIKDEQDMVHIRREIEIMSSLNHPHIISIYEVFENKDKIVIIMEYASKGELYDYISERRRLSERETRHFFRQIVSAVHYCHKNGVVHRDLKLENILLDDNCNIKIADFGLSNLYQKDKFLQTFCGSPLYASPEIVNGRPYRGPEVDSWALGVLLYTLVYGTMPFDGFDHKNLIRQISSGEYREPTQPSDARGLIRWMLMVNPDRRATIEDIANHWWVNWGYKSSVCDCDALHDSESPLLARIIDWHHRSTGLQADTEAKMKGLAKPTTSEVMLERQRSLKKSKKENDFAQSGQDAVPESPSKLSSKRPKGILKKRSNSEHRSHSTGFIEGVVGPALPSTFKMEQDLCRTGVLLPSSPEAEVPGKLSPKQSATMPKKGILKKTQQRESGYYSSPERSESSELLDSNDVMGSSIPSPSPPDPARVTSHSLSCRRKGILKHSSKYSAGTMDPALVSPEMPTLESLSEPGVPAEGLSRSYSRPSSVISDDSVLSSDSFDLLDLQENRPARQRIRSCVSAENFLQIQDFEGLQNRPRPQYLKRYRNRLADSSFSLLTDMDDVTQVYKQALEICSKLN

[13] = target: T4, NUAK family SNF1-like kinase 1 (Homo sapiens); details: at 1 µM
[14] = target: T5, Serine/threonine-protein kinase BRSK1 (Homo sapiens) (UniProt Q8TDC3); details: at 0.1 µM
T5 sequence (whole entry): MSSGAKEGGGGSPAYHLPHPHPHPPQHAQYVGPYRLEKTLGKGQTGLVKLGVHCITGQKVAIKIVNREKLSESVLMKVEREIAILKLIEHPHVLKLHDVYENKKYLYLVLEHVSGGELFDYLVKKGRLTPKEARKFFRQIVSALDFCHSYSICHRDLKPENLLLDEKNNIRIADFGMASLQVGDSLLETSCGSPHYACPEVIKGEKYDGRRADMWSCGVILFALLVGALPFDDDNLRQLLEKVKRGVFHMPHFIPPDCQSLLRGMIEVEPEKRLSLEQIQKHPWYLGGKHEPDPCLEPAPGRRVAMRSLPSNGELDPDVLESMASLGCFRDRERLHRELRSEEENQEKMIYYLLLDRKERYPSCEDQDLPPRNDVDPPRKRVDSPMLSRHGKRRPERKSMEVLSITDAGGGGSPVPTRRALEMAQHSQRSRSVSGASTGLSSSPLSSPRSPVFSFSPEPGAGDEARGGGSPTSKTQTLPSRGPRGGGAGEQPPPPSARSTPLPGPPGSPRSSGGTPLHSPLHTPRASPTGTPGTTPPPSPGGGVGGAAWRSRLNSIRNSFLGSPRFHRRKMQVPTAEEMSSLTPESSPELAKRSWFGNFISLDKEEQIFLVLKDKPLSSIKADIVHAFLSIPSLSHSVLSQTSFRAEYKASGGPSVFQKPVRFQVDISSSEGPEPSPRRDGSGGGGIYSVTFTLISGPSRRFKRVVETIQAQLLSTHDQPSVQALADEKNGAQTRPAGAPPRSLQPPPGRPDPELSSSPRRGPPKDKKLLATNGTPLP

[15] = target: T5, Serine/threonine-protein kinase BRSK1 (Homo sapiens); details: at 1 µM
[16] = target: T6, Serine/threonine-protein kinase BRSK2 (Homo sapiens) (UniProt Q8IWQ3); details: at 0.1 µM
T6 sequence (whole entry): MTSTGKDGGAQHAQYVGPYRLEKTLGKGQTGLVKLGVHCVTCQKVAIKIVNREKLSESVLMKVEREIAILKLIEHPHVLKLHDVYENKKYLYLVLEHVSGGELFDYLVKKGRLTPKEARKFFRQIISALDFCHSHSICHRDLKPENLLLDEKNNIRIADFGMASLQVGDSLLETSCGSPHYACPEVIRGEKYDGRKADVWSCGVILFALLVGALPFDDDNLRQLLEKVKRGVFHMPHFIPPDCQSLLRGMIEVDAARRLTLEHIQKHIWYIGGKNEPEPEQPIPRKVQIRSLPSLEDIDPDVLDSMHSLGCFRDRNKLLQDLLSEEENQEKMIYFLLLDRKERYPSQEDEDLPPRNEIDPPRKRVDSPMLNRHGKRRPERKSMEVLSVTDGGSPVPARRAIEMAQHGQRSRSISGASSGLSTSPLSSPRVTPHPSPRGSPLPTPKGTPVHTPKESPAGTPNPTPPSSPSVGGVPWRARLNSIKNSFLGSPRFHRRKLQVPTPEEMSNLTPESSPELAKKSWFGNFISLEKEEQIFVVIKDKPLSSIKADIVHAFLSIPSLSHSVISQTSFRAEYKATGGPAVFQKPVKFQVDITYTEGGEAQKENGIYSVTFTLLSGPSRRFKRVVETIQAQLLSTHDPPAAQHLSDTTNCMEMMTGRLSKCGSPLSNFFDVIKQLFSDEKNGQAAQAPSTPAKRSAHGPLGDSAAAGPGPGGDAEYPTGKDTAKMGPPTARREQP

[17] = target: T6, Serine/threonine-protein kinase BRSK2 (Homo sapiens); details: at 1 µM
[18] = target: Calcium/calmodulin-dependent protein kinase type 1D (Homo sapiens) (UniProt Q8IU85); details: at 0.1 µM
Sequence of Calcium/calmodulin-dependent protein kinase type 1D (Homo sapiens) (Q8IU85 whole entry, looked up): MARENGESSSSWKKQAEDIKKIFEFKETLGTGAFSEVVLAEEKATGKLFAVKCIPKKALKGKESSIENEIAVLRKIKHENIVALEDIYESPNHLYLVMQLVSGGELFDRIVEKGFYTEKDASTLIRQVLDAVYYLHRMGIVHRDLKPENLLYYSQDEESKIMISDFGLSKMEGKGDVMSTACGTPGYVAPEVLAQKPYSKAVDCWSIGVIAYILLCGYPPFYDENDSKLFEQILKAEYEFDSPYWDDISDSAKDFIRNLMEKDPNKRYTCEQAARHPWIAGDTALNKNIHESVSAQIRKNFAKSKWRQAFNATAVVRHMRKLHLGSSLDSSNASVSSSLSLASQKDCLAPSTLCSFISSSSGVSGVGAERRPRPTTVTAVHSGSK

[19] = target: Calcium/calmodulin-dependent protein kinase type 1D (Homo sapiens) (UniProt Q8IU85); details: at 1 µM
[20] = target: Calcium/calmodulin-dependent protein kinase type II subunit alpha (Homo sapiens) (UniProt Q9UQM7); details: at 0.1 µM;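 also: reported values are averages (mean inhibition of CAMK2A)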
Sequence of Calcium/calmodulin-dependent protein kinase type II subunit alpha (Homo sapiens) (Q9UQM7 whole entry): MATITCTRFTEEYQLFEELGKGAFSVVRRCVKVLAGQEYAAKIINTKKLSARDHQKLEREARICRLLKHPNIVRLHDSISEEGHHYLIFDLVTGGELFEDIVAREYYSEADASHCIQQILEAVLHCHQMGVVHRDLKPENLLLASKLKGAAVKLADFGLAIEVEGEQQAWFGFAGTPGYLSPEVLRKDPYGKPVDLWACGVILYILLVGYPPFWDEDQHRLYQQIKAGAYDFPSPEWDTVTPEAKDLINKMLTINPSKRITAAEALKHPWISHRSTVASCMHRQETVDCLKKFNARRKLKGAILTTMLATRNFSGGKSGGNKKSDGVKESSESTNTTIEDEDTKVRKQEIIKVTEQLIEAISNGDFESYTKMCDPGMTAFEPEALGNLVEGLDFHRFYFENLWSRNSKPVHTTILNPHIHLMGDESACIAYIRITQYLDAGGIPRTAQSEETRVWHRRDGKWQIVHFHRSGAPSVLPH

Sequence of Ribosomal protein S6 kinase alpha-6 (Homo sapiens) (Q9UK32 whole entry): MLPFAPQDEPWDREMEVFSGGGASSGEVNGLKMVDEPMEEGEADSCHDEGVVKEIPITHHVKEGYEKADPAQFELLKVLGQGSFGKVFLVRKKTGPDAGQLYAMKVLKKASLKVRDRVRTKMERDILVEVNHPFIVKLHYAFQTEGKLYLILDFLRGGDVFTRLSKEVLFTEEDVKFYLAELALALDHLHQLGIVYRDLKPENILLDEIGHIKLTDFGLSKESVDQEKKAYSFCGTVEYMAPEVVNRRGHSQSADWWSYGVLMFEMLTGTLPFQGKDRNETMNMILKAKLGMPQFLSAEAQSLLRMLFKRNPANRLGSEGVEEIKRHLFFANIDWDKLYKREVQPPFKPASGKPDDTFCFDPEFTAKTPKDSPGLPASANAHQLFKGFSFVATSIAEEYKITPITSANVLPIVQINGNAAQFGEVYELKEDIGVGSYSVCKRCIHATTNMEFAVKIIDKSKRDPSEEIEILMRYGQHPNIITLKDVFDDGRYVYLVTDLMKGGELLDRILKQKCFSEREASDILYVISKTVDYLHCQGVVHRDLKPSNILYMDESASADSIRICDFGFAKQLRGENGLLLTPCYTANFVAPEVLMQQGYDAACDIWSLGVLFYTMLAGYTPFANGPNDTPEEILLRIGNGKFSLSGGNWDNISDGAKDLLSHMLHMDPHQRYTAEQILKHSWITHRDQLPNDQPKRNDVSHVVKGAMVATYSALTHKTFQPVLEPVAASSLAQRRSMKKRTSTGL

SMILES	inhibition [1] [%]	inhibition [2] [%]	inhibition [3] [%]	inhibition [4] [%]	inhibition [5] [%]	inhibition [6] [%]	inhibition [7] [%]	inhibition [8] [%]	inhibition [9] [%]	inhibition [10] [%]	inhibition [11] [%]	inhibition [12] [%]	inhibition [13] [%]	inhibition [14] [%]	inhibition [15] [%]	inhibition [16] [%]	inhibition [17] [%]	inhibition [18] [%]	inhibition [19] [%]	inhibition [20] [%]
NC(=O)c1cccc(Nc2nccc(Nc3cccc4[nH]ncc34)n2)c1	9.04	-1.84	1.71	-4.35	-0.81	-4.06	-1.36	3.35	18.5	2.4	11	40.5	80.7	3.32	22	2.15	19.3	0.34	4.12	-4.01
COc1ccc(-c2coc3ncnc(N)c23)cc1	2.17	2.68	1.67	-1.21	-0.41	2.69	2.97	2.92	3.4	4.54	5.94	3.47	1.24	3.33	4.41	2.46	4.44	1.1	2.41	3.92
O=C1NC(=O)C(c2cccc(Cl)c2)=C1Nc1ccc(O)c(Cl)c1	21.5	2.17	0.01	0.49	3.67	-0.12	-0.88	1.08	8.5	0.44	11	8.01	48.3	2.57	12.9	2.05	19	1.1	5.88	3.72
